The inhibition is the drop in the measured response relative to a control, in per cent.

The campaign covered roughly 330,000 compounds. About 10,000 (3%) were called active. What follows is part of a selection rich in actives, with near analogues and random picks from the rest. Values without a mark were called inactive.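 Rule for the calls: active = inhibition of at least 50% at 8 µM in the primary screen; inactive = the rest.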

Sequence of Protein Mdm4 (Homo sapiens) + E3 ubiquitin-protein ligase Mdm2 (Homo sapiens) (O15151 whole entry, looked up): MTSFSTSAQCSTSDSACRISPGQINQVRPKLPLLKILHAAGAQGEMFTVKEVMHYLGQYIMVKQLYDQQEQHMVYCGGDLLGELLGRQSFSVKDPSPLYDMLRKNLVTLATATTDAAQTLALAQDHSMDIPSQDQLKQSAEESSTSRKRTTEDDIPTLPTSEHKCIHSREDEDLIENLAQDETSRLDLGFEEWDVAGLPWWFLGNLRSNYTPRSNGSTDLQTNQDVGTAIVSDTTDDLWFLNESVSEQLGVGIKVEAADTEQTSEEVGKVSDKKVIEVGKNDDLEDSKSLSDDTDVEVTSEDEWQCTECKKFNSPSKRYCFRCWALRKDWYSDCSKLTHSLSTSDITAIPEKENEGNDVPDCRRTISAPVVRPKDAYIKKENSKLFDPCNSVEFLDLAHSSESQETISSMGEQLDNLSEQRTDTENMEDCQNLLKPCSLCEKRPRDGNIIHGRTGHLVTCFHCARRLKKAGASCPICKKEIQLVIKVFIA
Sequence of Protein Mdm4 (Homo sapiens) + E3 ubiquitin-protein ligase Mdm2 (Homo sapiens) (Q00987 whole entry, looked up): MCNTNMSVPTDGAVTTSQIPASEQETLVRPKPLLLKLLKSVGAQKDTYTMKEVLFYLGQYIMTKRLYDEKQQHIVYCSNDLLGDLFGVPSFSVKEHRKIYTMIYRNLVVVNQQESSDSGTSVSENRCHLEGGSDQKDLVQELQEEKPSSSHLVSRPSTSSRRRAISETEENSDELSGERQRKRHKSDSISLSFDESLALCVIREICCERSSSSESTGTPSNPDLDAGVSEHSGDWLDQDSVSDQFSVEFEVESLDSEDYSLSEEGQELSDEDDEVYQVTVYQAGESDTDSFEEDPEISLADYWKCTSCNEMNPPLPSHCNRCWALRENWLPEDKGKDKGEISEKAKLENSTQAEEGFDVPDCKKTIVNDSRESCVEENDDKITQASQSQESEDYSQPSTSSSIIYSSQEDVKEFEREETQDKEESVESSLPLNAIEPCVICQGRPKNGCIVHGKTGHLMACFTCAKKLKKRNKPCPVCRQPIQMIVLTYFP

The experiment concerns the target Protein Mdm4 (Homo sapiens) + E3 ubiquitin-protein ligase Mdm2 (Homo sapiens) (UniProt O15151+Q00987). Kind of experiment: disruptors of Mdm2/MdmX RING complex – cell-based, luminescence, split luciferase, SaOS-2, uHTS, primary screen (AID 485346). To be noted: SaOS-2 split-luciferase Mdm2/MdmX complementation, at 8 µM, hits give high values.
Turning to `CN(C)/C=C/c1c(C#N)c(=O)ncn1Cc1ccccc1`, the inhibition is 13.9%.

Take `COc1cccc(OC)c1C(=O)N1CCN(Cc2cccnc2)CC1`: the inhibition is -4.03%. Consider `COc1ccccc1-n1nnnc1SCC(=O)NC(=O)Cc1ccccc1`, for which the inhibition was -11.3%. `CCCCC(=O)Nc1ccc(C(=O)Nc2cc(C(F)(F)F)ccc2Cl)cc1`: the inhibition is 21.2%. Turning to `COc1ccc2nc(Nc3nc4ccc(NC(C)=O)cc4s3)sc2c1`, the inhibition is 79.7% (active). For the molecule `CC1C(=O)C(C)C(c2ccc(O)cc2)NC1c1ccc(O)cc1` (centres undefined), the inhibition is -1.09%.

As for `COc1ccc(C(=O)OCC(=O)N2CC(=O)Nc3ccccc32)cc1Br`, the inhibition was -3.51%. Regarding `O=C(c1ccncc1)N1CCN(S(=O)(=O)c2cccc([N+](=O)[O-])c2)CC1`, the inhibition was -3.71%. `NS(=O)(=O)c1ccc(CCNC(=O)c2ccc([N+](=O)[O-])cc2[N+](=O)[O-])cc1`: the inhibition is -0.842%. As for `O=C(NC(=S)Nc1ccc(Cl)cc1Cl)C1CC1`, the inhibition is -39.2%. The result for `c1coc(CNc2ncnc3ccccc23)c1` reads -3.14%.

As to `CCOC(=O)N1CCN(C(=O)c2ccc3c(c2)N(Cc2ccc(C)cc2)CCS3)CC1`, the inhibition was 6.09%. The figure for `Cc1cc(C)c(S(=O)(=O)N2C=CC(C(F)(F)F)=NCC2)c(C)c1` is 17.6%; for `COc1ccc(CCNC(=O)/C(C#N)=C2\N=C(NC(=O)c3cccs3)c3ccccc32)cc1` it is -11.7%.

In the case of `N#Cc1cccc(NC(=O)COC(=O)c2ccccc2C(=O)c2ccc(Cl)c([N+](=O)[O-])c2)c1`, the inhibition was 98.1% (active). Turning to `CCCN(CCC)C(=S)Nc1cc(C(=O)OC)ccc1C(=O)OC`, the inhibition was 9.38%. With `CC1(C)Cc2c(sc3nc(SCC(=O)NCc4ccccc4)n(-c4ccccc4)c(=O)c23)CS1`, the inhibition is -3.67%. Take `Cc1cc(NC(=O)CSc2ncc(C(F)(F)F)cc2Cl)no1`: the inhibition is 6.3%. As to `Cc1c(NC(=O)CSc2cccc3cccnc23)c(=O)n(-c2ccccc2)n1C`, the inhibition is 65.2% (active).

For `O=S(=O)(O)Oc1c[nH]c2ccccc12`, the inhibition was 12.5%. The figure for `CSc1nc2c(c(=O)[nH]1)C(c1cccc(Cl)c1Cl)CC(=O)N2` (centres undefined) is -2.71%; for `COc1ccc(C2=NN(C(=O)c3ccccc3C(=O)O)C(c3ccccc3O)C2)cc1` (centres undefined) it is -30.7%; for `COC(=O)c1ccc(COc2ccc(/C=N/NC(=O)C(=O)Nc3ccc(OC)cc3)cc2OC)o1` it is 36.6%. Turning to `CCCCCCSc1ccc(-c2nc3ccc(Cl)cn3c2NCc2ccccc2)cc1`, the inhibition was -24.5%. In the case of `CS(=O)(=O)c1ccc2nc(NC(=O)c3ccc(N4CCCC4=O)cc3)sc2c1`, the inhibition was 56.8% (active). Regarding `CN(CCOc1ccccc1)C(=O)c1cc(-c2ccco2)nc2ccccc12`, the inhibition is 18.2%.

`COCCNC(=O)C(OC(=O)c1cccs1)c1ccc(F)cc1` (centres undefined): the inhibition is 4.05%. Regarding `Oc1ccccc1C1=NN(c2ccccc2)C(c2ccccc2)C1` (centres undefined), the inhibition is 58.3% (active).

For the molecule `CCN(Cc1ccccc1)S(=O)(=O)c1cc2c3c(c1)CCN3C(=O)CC2`, the inhibition is -8.54%. Consider `O=C(Nc1ccc2c(c1)OCCO2)C1CCCC1`, for which the inhibition was 55% (active). With `O=C(/C=C/c1ccc(Cl)cc1)Nc1ccc(S(=O)(=O)Nc2ncccn2)cc1`, the inhibition is 0.48%. As to `COc1cc(/C=C2\Oc3ccc(C#Cc4ccc(O)cc4)cc3C2=O)cc(OC)c1`, the inhibition was 62.4% (active).

Consider `COc1ccc(CCNC(=O)CSc2nc(C)nc3c2oc2ccccc23)cc1OC`, for which the inhibition is -0.689%. As to `COc1ccc(NC(=O)N(C)C[C@H]2Oc3ccc(NC(=O)C4CC4)cc3C(=O)N([C@H](C)CO)C[C@@H]2C)cc1`, the inhibition is -5.08%. On to `COC(=O)c1ccc(C23CC4(C2)[C@H](CN(Cc2cccnc2)[C@@H]4c2ccccc2)C3c2ccc(Cl)nc2)cc1` (some centres undefined), for which the inhibition was 21.5%. For `Cc1ccc(C(=O)NN(CCC#N)C2=NS(=O)(=O)c3ccccc32)cc1`, the inhibition was 6.64%. With `CCOc1cc(/C=N/NC(=O)c2ccc(CSc3nncn3C)cc2)ccc1OCC(=O)N1CCOCC1`, the inhibition is -20%. In the case of `Cc1cc2[nH]ncc2cc1NC(=S)NC(=O)c1ccccc1`, the inhibition is 35%. The figure for `C=CC[C@@H](Cc1ccc(F)cc1)C(=O)OC[C@H]1CCCN1C(=O)[C@H](CC=C)CC(=O)N(CCO)Cc1ccccc1` is 38.8%. For the molecule `O=C(Cc1csc(Nc2nc(=S)[nH]c3ccccc23)n1)NCCCN1CCN(c2cccc(Cl)c2)CC1`, the inhibition is 77.1% (active).

`O=C(CCc1ccc(S(=O)(=O)N2CCOCC2)cc1)NN=C1CCCCCCC1`: the inhibition was 21.1%.

As for `Cc1cccc(NC(=O)c2nc(S(=O)(=O)Cc3ccccc3)ncc2Cl)c1`, the inhibition was 97.5% (active). The figure for `COc1ccc2cc1Oc1ccc(cc1)C[C@H]1c3cc(c(OC)cc3CCN1C)Oc1c(O)c(OC)cc3c1[C@H](C2)N(C)CC3` is 98.4% (active); for `COc1ccc(-c2nnc(SCC(=O)c3ccc4c(c3)OCCO4)o2)cc1` it is 17.3%. The figure for `Cc1ccc(C)c(N2CCN(S(=O)(=O)c3c(C)[nH]c(C)c3C(=O)N3CCCC3)CC2)c1` is 5.45%. On to `C=CCn1c(C)cc(C(=O)CN2C(=O)c3ccccc3C2=O)c1C`, for which the inhibition was 68% (active). On to `CC1=C(C(N)=O)C(c2ccc(Br)cc2)n2ncnc2N1` (centres undefined), for which the inhibition is 5.41%. Consider `Cc1cccc(C(=O)Nc2ccc(Oc3cnccn3)cc2)c1`, for which the inhibition was -15.7%. On to `CC(C)CN(CC(C)C)CC(O)CN(c1ccccc1)S(=O)(=O)c1ccccc1[N+](=O)[O-]` (centres undefined), for which the inhibition was 31.5%. In the case of `CCOC(=O)C1CCN(Cc2c(C(=O)N3CCOCC3)nc3c(C)cccn23)CC1`, the inhibition was 15.2%. For the molecule `CC1O[C@H](OC2C(COC3OC(CO)C(O)[C@H](O)C3O)OC(OC3CC[C@]4(C)C(CC[C@@]5(C)[C@@H]4C=C[C@]46OC[C@@]7(CCC(C)(C)C[C@H]74)C(O)C[C@@]56C)C3(C)C)C(O)C2O)C(O)C(O)C1O` (some centres undefined), the inhibition was -4.59%. Regarding `Oc1c(Br)cccc1/C=N/Nc1c(F)c(F)c(F)c(F)c1F`, the inhibition was 82.4% (active).

On to `Cc1ccc(S(=O)(=O)Nc2ccc3ncccc3c2)cc1`, for which the inhibition was 19.7%.

For `CC(=O)c1c(C)[nH]c(C(=O)OCC(=O)NCCC(C)C)c1C`, the inhibition is 17.9%. As for `COc1ccc(-c2cc3ncccc3cn2)cc1`, the inhibition was -99.3%.

As to `COc1ccc(S(=O)(=O)N2CCOCC2)cc1NC(=O)Cc1coc2cc(C)ccc12`, the inhibition is 3.68%. The figure for `Cc1onc(-c2c(F)cccc2Cl)c1C(=O)N(C)CC(=O)Nc1cccc(F)c1` is -8.71%.

Turning to `CCCCN(CCCC)CC(O)Cn1c2ccccc2c(=O)c2ccccc21` (centres undefined), the inhibition is 18.6%. Regarding `O=C(Nc1cccc(Br)c1)c1ccc2snnc2c1`, the inhibition is -3.74%. Turning to `CCOc1ccc2c(=O)c(-c3ccc4c(c3)OCCCO4)c(C)oc2c1`, the inhibition was 19.6%. `Cc1ccc(/C=C2/SC(=S)N(CCC(=O)NCCCN3CCOCC3)C2=O)cc1`: the inhibition was -3.05%.

Consider `Cc1cccc2sc(N(CCCN(C)C)C(=O)CCS(=O)(=O)c3ccccc3)nc12`, for which the inhibition is 98.7% (active). The figure for `CCCCN(C(=O)C1=NN(c2cc(C)ccc2C)C(=O)CC1)c1c(N)n(CCC)c(=O)[nH]c1=O` is 4.43%.

With `Cc1cc(C)nc(N/N=C/c2c(CO)cnc(C)c2O)n1`, the inhibition is 27.1%. On to `O=C(Nc1ccc(OC(F)(F)F)cc1)c1ccc2c(c1)no[n+]2[O-]`, for which the inhibition was 19%. Take `CCOC(=O)c1ccc(NC(=O)c2cccnc2)cc1`: the inhibition is -5.28%. The result for `CCSc1nsc(NC(=O)Nc2ccccc2OC)n1` reads -33.9%; that for `Cc1onc(-c2ccc(Cl)cc2)c1-c1ccnn1S(=O)(=O)c1ccc(Cl)cc1`, 16.6%. As to `Cc1cc(S(=O)(=O)N2CCOCC2)ccc1OCC(=O)Nc1cccc(C(F)(F)F)c1`, the inhibition was 23.2%. For the molecule `OCCCNc1nc(-c2ccccc2)c2cc(Cl)ccc2n1`, the inhibition is 19.5%. `CC(Oc1ccc(F)cc1)C(=O)Nc1cc(S(=O)(=O)N2CCOCC2)ccc1N1CCN(C)CC1` (centres undefined): the inhibition is 13.7%. `Cn1c(N)c(C(=O)COC(=O)/C=C/c2cccc(C(F)(F)F)c2)c(=O)n(C)c1=O`: the inhibition is 21.9%.

Regarding `CN=C(NC#N)NCCSCc1nc[nH]c1C`, the inhibition was 2.92%. `COCCNC(=O)CSc1nc2sccc2c(=O)n1-c1ccccc1`: the inhibition was 6.49%. The figure for `Brc1cc(Br)c(Oc2cc(Br)c(Br)cc2Br)cc1Br` is 15.4%; for `COc1ccccc1CNC(=O)CCCN1C(=O)NC2(CCCC2)C1=O` it is 20.4%.

On to `Cc1cc(N2CCCC2)ccc1NC(=O)COc1ccc(Cl)cc1`, for which the inhibition is -1.43%. The result for `CC(C)(C)[C@H]1C=C(C(=O)NCc2ccccc2)O[C@@H](OCc2ccc(CO)cc2)C1` reads 29.5%; that for `O=C(NC(=O)N1CCSCC1)c1c(Cl)cccc1Cl`, -31.4%; that for `CC(=O)c1ccc(OCCCC(=O)Nc2ccc(C)c(S(=O)(=O)N3CCOCC3)c2)cc1`, 13.1%. Consider `Cc1ccc(CC(=O)N(C)CC(=O)N(CC(C)C)c2c(N)n(CC(C)C)c(=O)[nH]c2=O)cc1C`, for which the inhibition is -20.2%.

Take `COc1ccccc1CNS(=O)(=O)c1cc(C(=O)NCc2ccccn2)c(Cl)cc1Cl`: the inhibition was -21.7%.

In the case of `O=C(Nc1nonc1-c1ccc(Cl)cc1)c1ccco1`, the inhibition is 3.32%.

Regarding `Cc1nc(N2CCN(c3ccccn3)CC2)c2c(C)c(C(=O)Nc3ccc(F)c(Cl)c3)sc2n1`, the inhibition was 61.2% (active). Take `NC(=O)c1cc2ccccc2o/c1=N/NC(=O)c1cccc(F)c1`: the inhibition was 1.22%. For the molecule `Cc1ccc(NC(=O)/C(=C/c2ccc([N+](=O)[O-])cc2)NC(=O)c2ccccc2)cc1`, the inhibition is 17.1%. `Cc1ccc2nc(-c3ccncc3)cc(C(=O)Nc3ccc4c(c3)OCCO4)c2c1`: the inhibition was 60.7% (active). For `Cc1nc(-c2ccccc2)cn2c1nc1ccccc12`, the inhibition was 14.8%. Take `CC12CCC(C(=O)N(NC(=O)c3ccccc3O)C1=O)C2(C)C` (centres undefined): the inhibition was 61.1% (active).

For the origin of these results see PubChem BioAssay AID485346 (Sanford-Burnham Center for Chemical Genomics, 2010).
